# Screening results: PubChem, National Center for Advancing Translational Sciences (NCATS)
# Many of the other results were omitted from the sample, so hits are more common in it than they were.
# Pf Dd2 growth: blocks in vitro growth of P. falciparum Dd2 | AID 1347417 | P. falciparum Dd2 growth, SYBR Green, 72 h | 120,000 tested, 4.3% active | Potency, µM (doses to about 28.9 µM), for inactives: at the top dose activity, negative = inhibition, usual class: inhibitors; active means well fitted inhibition curve with a large enough effect;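 further: plate controls were DMSO vehicle for no effect and reference drug for full effect; nearly all actives have a fitted effect of over 65% in size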
#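 Infected erythrocytes (Dd2, 0.3% parasitemia, 2.5% hematocrit final) are added to compound in RPMI-1640/Albumax II medium, grown 72 h at 37C in low oxygen, then lysed with saponin/Triton-X containing SYBR Green and read by fluorescence.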
# An asterisk follows results filed as active; i = inactive; [ ] = remark or other dose. Potency means the concentration at half of the fitted maximal effect.
SMILES,Pf Dd2 growth
COC[C@H]1CCCN1[C@@H]1[C@H](O)[C@H](CO)O[C@@H]1CNC(=O)Nc1ccccc1,1.9%[44.1 µM]
CN(C)c1ccc(C(=O)NC2CCN(c3cc(-c4cccs4)[nH]n3)CC2)cc1,11.4%
CC(=O)N1CCCC(C(=O)NCc2nc(Cc3cccs3)no2)C1 (stereo not drawn),-4.3%
COc1cccc(NC(=O)Cn2nc3n(c2=O)CCCCC3)c1,37.8%
CCN(C1CCOCC1)C1CN(C(=O)C2CCCO2)C1 (stereo not drawn),0.8%
COc1ccc(N2CCN(C(CNC(=O)C(=O)NCc3cccnc3)c3cccnc3)CC2)cc1 (stereo not drawn),-15.5%[0.594 µM]
CC(C)C(=O)NC1CCN(c2cn[nH]c(=O)c2)CC1,-9.8%
CN1CCN([C@H]2[C@@H]3OC[C@@H](O3)[C@@H](NC(=O)Nc3cccc(C#N)c3)[C@@H]2O)CC1,-0.4%[44.1 µM]
Cc1cc(C)cc(-n2c(SCC(=O)NCc3ccc(F)cc3)nc3c([nH]c4ccccc43)c2=O)c1,11.2µM*
COCCNC(=O)C(=O)NCC(c1cccnc1)N1CCN(c2ccccc2OC)CC1 (stereo not drawn),-13.5%
O=[S+]1([O-])NCC2(CCN(Cc3ccc(F)cc3)C2)Nc2ccccc21 (stereo not drawn),-27.4%
COC(=O)[C@H](NC(=O)[C@@H]1[C@@H](NC(=O)Nc2ccc(F)cc2F)CCN1C(=O)c1cnccn1)C(C)C,5.4%
CC(=O)N1CCN(C(=O)c2cccc(-c3ccco3)c2)CC(O)C1 (stereo not drawn),-7.9%
CN(CCc1ccccn1)[C@@H]1[C@H](O)[C@H](CO)O[C@@H]1CNC(=O)Nc1ccc(OC(F)(F)F)cc1,i
COc1ccc(N(Cc2cccs2)C(=O)COc2cccc(Cl)c2)cc1,-8.1%
COCCNC[C@@H]1C=C(C)[C@H](Cc2nnc(-c3ccc(N(C)C)cc3)o2)C[C@H]1C(C)C,3.55µM*
COc1ccc(CNC[C@H]2O[C@H](Cc3cc(COc4ccccc4)on3)CC[C@@H]2O)cc1,3.98µM*
O=C(C1COc2ccccc2O1)N(Cc1cccnc1)c1nc2ccc(F)cc2s1 (stereo not drawn),i
Cc1cnc(C(=O)N2CCC(c3noc(-c4cccnc4)n3)C2)cn1 (stereo not drawn),i[5.79 µM]
Cc1ccc(C(=O)N2CCCCCCNC(=O)[C@@H]3C[C@@H](c4nc(Cc5ccccc5)no4)C[C@@H]32)cn1,i
Clc1ccc(CNc2nc(-c3ccccc3)no2)cc1,11.2µM*
c1ccc(Oc2cc3c(cn2)NCCN(Cc2ccsc2)C3)cc1,-4.5%[44.1 µM]
COC(=O)c1ccc(OCC2c3cc(OC)c(OC)cc3CCN2C(=O)Cc2ccc(OC)c(OC)c2)cc1 (stereo not drawn),11.2µM*
CCOC(=O)c1c(S(=O)(=O)N2CCCC(C(=O)Nc3cc(C)ccc3OC)C2)c(C)n(C)c1C (stereo not drawn),29.4%
CC(C)CN1C(=O)c2cccn2CC1C(=O)NCCCOC(C)C (stereo not drawn),-3.9%
SMILES,Pf Dd2 growth
COCCn1c(SCC(=O)c2ccc(C)cc2)nc2cc(C(=O)NC3CCCC3)ccc2c1=O,20.5%
Cn1c(CNC(=O)CN2CC3CC(C2)[C@H]2CCCC(=O)N2C3)nc2ccccc21 (stereo partly drawn),-8.3%
CCN(CC)c1cc(C)c2cc(NC(=O)c3cc(OC)cc(OC)c3)ccc2n1,-3.1%
CCOC(=O)c1ccc(Nc2nc3nonc3nc2Nc2cccc(C)c2C)cc1,1.12µM*
COc1ccccc1C(=O)NCCC1CCN(C(=O)Nc2ccccc2F)CC1,1.2%
CCN(CC1CCCN(CCc2cccc(OC)c2)C1)C(=O)c1cc(C)no1 (stereo not drawn),10µM*
O=C(NCC1CC1)c1ccc(N2CC3CC(C2)[C@H]2CCCC(=O)N2C3)nc1 (stereo partly drawn),i
CC1CCN(S(=O)(=O)c2ccc(C(=O)Nc3sc4c(c3C(N)=O)CC(C)(C)NC4(C)C)cc2)CC1,i
O=C1Nc2ccccc2CNC12CCN(Cc1ccncc1)CC2,13.6%
COc1ccc(CCNC(=O)CCCn2c(=O)c3ccccc3n(CC(=O)Nc3cc(Cl)ccc3C)c2=O)cc1OC,-3.8%
C[C@]1(CO)[C@H]2Cc3sc(NC(=O)C4CCC4)nc3[C@@H](CC(=O)N3CCOCC3)[C@]2(C)CC[C@H]1O,i
COCCN1C(=O)c2ccccc2C(C(=O)NCc2ccccc2)C12CCCCC2 (stereo not drawn),-28.5%
COc1ccc2c(c1)c(=O)c(C(=O)c1ccc(C)cc1)cn2Cc1ccccc1F,12.6µM*
COc1cccc(-n2c(SCC(=O)Nc3cccc(C)c3)nc3c([nH]c4ccccc43)c2=O)c1,10µM*
COc1c(C)cccc1C(=O)N1CCC2(CC1)Nc1ccccc1NC2=O,-2.0%
CC(=O)N1CCC(NC[C@H]2O[C@@H]3C[C@@H](CC(=O)N4CCOCC4)O[C@@H]3[C@@H]2O)CC1,11.6%[44.1 µM]
Cc1ccc(C(=O)NCC(=O)N2CCCCCCNC(=O)CC2c2ccccc2)s1 (stereo not drawn),12.3%
O=C(O)[C@]12CCCN[C@@H]1CCN(c1cc(N3CCOCC3)ncn1)C2,-14.6%
CCCn1ncc(-c2nc(Cc3cccs3)nn2CC(=O)O)c1C,-4.7%
CCCn1cc(S(=O)(=O)c2ccc(C)c(C)c2)c(=O)c2cc(F)c(N3CCC(C)CC3)cc21,-9.6%
COc1cccc(CNC(=O)c2cc(-c3cccc(OC)c3)n[nH]2)c1,10.1%
O=C1c2ccccc2CN1C1CCN(Cc2ccc(C(F)(F)F)cc2)CC1,-16.8%
CC(=O)N1CCN(C(=O)C[C@@H]2c3nc(-c4ccsc4)sc3C[C@@H]3[C@](C)(CO)[C@H](O)CC[C@]32C)CC1,-49.0%
Cc1cc(Cl)ccc1-c1cccc(CN)c1,14.1µM*
Cc1oc2ccc(O)c(CN3CCCC(C)C3)c2c1C(=O)Nc1ccccc1 (stereo not drawn),0.891µM*
SMILES,Pf Dd2 growth
CC1=C[C@@H](CNC(=O)c2cccnc2)[C@H](C(C)C)C[C@H]1CC(=O)N1CCN(C)CC1,i
COc1ccc(C(=O)Nc2ccc3c(c2)CN(Cc2ccc(F)cc2)C(=O)C(C)O3)c(OC)c1 (stereo not drawn),i
CC(=O)N1CCC([C@@H]2CN(C3CCN(C(C)=O)CC3)C[C@H]2CO)CC1,3.1%
Cc1ccccc1-c1nc2cnccn2c1NCCC(=O)N1CCC(C)CC1,i
O=C1COCCN1C1CCN(Cc2cccnc2)CC1,13.8%[44.1 µM]
CCOC(=O)c1ccc(Nc2nc3ccccc3n3c(C)nnc23)cc1,-23.5%
COCCNC(=O)[C@@H]1C[C@@H](O)CN1C1CCN(C(=O)c2ccccc2OC)CC1,17.9%
COc1ccc(CN2C(=O)CO[C@H]3CN(C(C)C)C[C@H]32)cc1,i
O=C(CCc1conc1-c1cccc(F)c1)NCc1ccccc1Cl,i
C=CCNc1nc(C)nc2c1CCN(C(=O)CNS(C)(=O)=O)CC2,-10.5%
COc1ccc(CN2CCC[C@H]2c2nc(-c3ccnc(N4CCOCC4)c3)no2)cc1,-25.9%[44.1 µM]
COc1ccc(-c2cc(N3CCC(NC(=O)COc4ccc(F)cc4)CC3)n[nH]2)cc1,-10.2%
O=c1[nH]nc2n1CCN(Cc1ccc3c(c1)CCO3)CC2,10.3%
COCCN1C(=O)c2cccn2CC1CNC(=O)CC(C)C (stereo not drawn),1.1%
COC(=O)CNC(=O)N1CCC(N2CC3CC(C2)[C@H]2CCCC(=O)N2C3)CC1 (stereo partly drawn),-2.0%
O=C(NCc1cccnc1)c1nc(-c2ccccc2)c2ccccn12,10µM*
CC(C)c1nc(-c2ccc(OC3CCNC3)cc2)no1 (stereo not drawn),i[5.79 µM]
Cc1ccc(-c2cnc([C@@H]3COCCN3C3CCOCC3)[nH]2)cc1,-18.3%[44.1 µM]
COc1cccc(CNC(=O)[C@@H]2C[C@@H](O)CN2C2CCN(C(=O)c3ccncc3)CC2)c1,-19.3%
Cc1noc(C)c1-c1cc2cc(CO)oc2c(NCCN2CCOCC2)n1,i
